In the assay the target is T1, Aspartate--tRNA(Asp/Asn) ligase (Mycobacterium tuberculosis (strain ATCC 25618 / H37Rv)) (UniProt P9WFW3).
T1 sequence (whole entry): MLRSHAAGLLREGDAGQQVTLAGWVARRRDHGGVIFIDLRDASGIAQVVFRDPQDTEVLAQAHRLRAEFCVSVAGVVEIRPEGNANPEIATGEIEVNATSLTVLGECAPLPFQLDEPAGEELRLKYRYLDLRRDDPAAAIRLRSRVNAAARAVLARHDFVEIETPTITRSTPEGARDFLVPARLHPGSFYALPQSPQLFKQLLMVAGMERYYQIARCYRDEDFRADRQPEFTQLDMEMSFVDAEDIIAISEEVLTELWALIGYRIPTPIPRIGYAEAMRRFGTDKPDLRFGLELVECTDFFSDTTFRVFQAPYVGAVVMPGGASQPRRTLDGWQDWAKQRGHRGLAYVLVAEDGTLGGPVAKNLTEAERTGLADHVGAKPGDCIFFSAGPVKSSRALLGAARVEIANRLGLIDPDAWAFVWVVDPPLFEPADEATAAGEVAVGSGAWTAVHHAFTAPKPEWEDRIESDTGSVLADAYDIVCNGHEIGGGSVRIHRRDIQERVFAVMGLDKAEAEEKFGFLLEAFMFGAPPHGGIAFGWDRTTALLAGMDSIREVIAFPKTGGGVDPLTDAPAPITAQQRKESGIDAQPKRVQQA
The assay can be described thus: Assay for Asp RNA synthetase-1 from Mycobacterium tuberculosis. Also noted: scale not given: in the data most compounds retested in dose-response had high values. It counts as functional. Particulars: 30 µM.
With `O=C(c1ccc(N2CCCC2)nn1)N1CCCC(n2cccn2)C1` (stereo not given), the Percent Effect turned out to be 3.23%. On to `COc1ncc(C2(O)CCN(Cc3ccccc3O)CC2)c(OC)n1`, for which the Percent Effect is -1.78%. Under `Cc1ncc2c(n1)CCN(Cc1nc3ccccc3o1)C2` stands 6.98%; under `CC(C)n1ccnc1CN1CCCN(C(=O)c2cccnc2O)CC1`, -2.15%. The result for `Cc1cccc2c1cnn2CCCNC(=O)CCCC(=O)O` reads 15.5%; that for `C[C@@H]1CN(C2(C(=O)N3CCOCC3)Cc3ccccc3C2)C[C@H](C)O1`, 0.585%; that for `Cc1oncc1C(=O)N1CCC2(C1)CN(c1cccnc1)C(=O)CN2C` (stereo not given), -6.17%. On to `Cc1noc(C(C)C)c1C(=O)NCC(c1cccc(F)c1)N(C)C` (stereo not given), for which the Percent Effect was -4.05%. Under `CN(C)C(=O)CN1CCCCC1c1nc(N)ncc1-c1cccc(F)c1` (stereo not given) stands -1.78%. Under `CCOC(C)c1nc(CN2CCN(c3nccc(C)n3)CC2)cs1` (stereo not given) stands -0.859%; under `CSCCCN1CCn2nc(CNC(C)=O)cc2C1`, 3.05%; under `CCn1ncc2c1C(COCC1CC1)CN(C(=O)c1cccs1)C2` (stereo not given), -1.73%. Consider `Cc1cc(C)n(C2CN(CC(O)c3ccc4c(c3)OCO4)C2)n1` (stereo not given), for which the Percent Effect was -5.92%. Under `Cc1ccc(OCCC(=O)NC2CCc3nccn3C2)cc1` (stereo not given) stands -1.56%; under `Cc1cc(C)c(OCC(=O)NS(=O)(=O)c2c(C)noc2C)c(C)c1`, -3.08%; under `O=C1OC2(CCN(C3CCCOC3)CC2)CN1CCc1ccccc1` (stereo not given), 1.52%. Under `CCOC(=O)c1sc2ccsc2c1CN` stands -0.321%; under `COc1ccc(C(=O)NS(=O)(=O)c2cncc(Br)c2)cc1OC`, 0.457%. Under `CC(C)CN1C[C@H]2CCN(c3ncccn3)CC[C@H]2S1(=O)=O` stands 2.71%; under `Cc1cc(C[C@@H]2COC[C@@H]2NC(=O)CN2CCCC2)on1`, 4.6%. With `CC(C)(C)C(O)CN1CCN(C(=O)c2cccc3[nH]ncc23)CC1` (stereo not given), the Percent Effect is -5.46%. As for `Cc1cccc(C2(NC(=O)CCN3C(=O)CCC3=O)CCCC2)c1`, the Percent Effect is -6.14%. With `O=C(Nc1ccc(F)c(Br)c1)N1CCCC1`, the Percent Effect turned out to be 4.74%.

Turning to `Cc1ccc(C(=O)N2CCCC3(CCCC(=O)N3C)C2)cc1F` (stereo not given), the Percent Effect was determined as 3.71%. The result for `CC(O)CN1CCC(CNCc2cccc(OC(C)C)c2)CC1` (stereo not given) reads 3.21%; that for `CCC(O)CN1CCN(C(=O)c2cccn2Cc2cccs2)CC1` (stereo not given), 0.685%. The result for `CC(NC(=O)CSCC(=O)Nc1ccccc1)c1ccccc1` (stereo not given) reads 3.01%. Turning to `Cc1cnn(CC2CCCN2Cc2nnsc2Cl)c1` (stereo not given), the Percent Effect is -2.88%. Take `Cc1cnn(CC2CCCN2C(=O)c2ccc(OC(C)C)nc2)c1` (stereo not given): the Percent Effect was -4.48%. The result for `Cc1nc(C)c2c(n1)CCN(C(=O)CC1CC1)CC2` reads -2.64%; that for `CCc1cc(C)c(C(=O)N2CCCC2CC(=O)c2cnn(C)c2)o1` (stereo not given), -2.02%; that for `CCn1cnnc1C1CCN(C(=O)c2ccc3cc[nH]c3c2)CC1`, -3%. In the case of `CN(C)C(=O)c1cnc2n1CCN(Cc1ccccc1)C2`, the Percent Effect amounted to 0.632%.

As to `O=C(NCCOc1cccc(Cl)c1)C1CC(=O)N(CC2CC2)C1` (stereo not given), the Percent Effect was found to be 0%. Under `Cc1noc(C)c1C(=O)NCc1ccc(N2CCOC(C)C2)nc1` (stereo not given) stands -1.75%; under `COc1cccc(CN2CCOC(Cn3nc(C)cc3C)C2)c1` (stereo not given), 1.48%; under `c1ccc(-c2ccc(C3CNCCO3)nc2)cc1` (stereo not given), 7.81%. The result for `N#CCSCCCN1CCN(C(=O)c2ccc(Cl)cc2)CC1` reads 0.593%; that for `CCS(=O)(=O)N1CCC2(CCC2NC(=O)c2ccn(C)c2)CC1` (stereo not given), 1.6%. As to `Cc1ccccc1C1(C(=O)NCCN2CCCC2)CCOCC1`, the Percent Effect was found to be 11.1%.
